From publication PMC12618258

How the values were obtained:
Assay in all cases: cross-link between two proteins; cross-linking mass spectrometry
[1] = biological target: Large ribosomal subunit protein eL24 (UniProt P83731)
[2] = biological target: Large ribosomal subunit protein eL38 (UniProt P63173)
[3] = biological target: Large ribosomal subunit protein eL30 (UniProt P62888)
[4] = biological target: Large ribosomal subunit protein eL6 (UniProt Q02878)
[5] = biological target: Large ribosomal subunit protein uL3 (UniProt P39023)

Large ribosomal subunit protein eL22, P35268
listed as a hit [1]: yes | listed as a hit [2]: yes

Large ribosomal subunit protein eL31, P62899
listed as a hit [1]: yes

Small ribosomal subunit protein uS4, P46781
listed as a hit [3]: yes

Small ribosomal subunit protein uS5, P15880
listed as a hit [4]: yes

Large ribosomal subunit protein eL13, P26373
listed as a hit [5]: yes
